Bioassay records (PubChem BioAssay)
KCNQ2 enhance: potentiators of rat KCNQ2 potassium channel | Potassium voltage-gated channel subfamily KQT member 2 (Rattus norvegicus), O88943 | CHO-K1 KCNQ2, FluxOR thallium flux fluorescence; stronger effect = higher value | B-score at 10 µM | 0.54% of 310,000 active;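 active = fluorescence ratio B-score at least 3 SD of library B-scores, with initial fluorescence B-score within 3 of them, cut at about 5.3 in these data; same plate scores as AID 2156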;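 also: B-score of peak minus minimum over baseline fluorescence ratio after K+ and Tl+ stimulus; positive B-score means potentiation of KCNQ2 with more thallium influx and brighter signal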
KCNQ2 block: rat KCNQ2 potassium channel inhibitors, primary screen, cell-based, CHO-K1, FluxOR thallium flux, B-score. Potassium voltage-gated channel subfamily KQT member 2 (Rattus norvegicus), O88943. 20 min; stronger effect = lower value. B-score at 10 µM. 1.1% of 310,000 active;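 active = fluorescence ratio B-score at most minus 3 library SDs, with starting brightness B-score within 2 library SDs, cut at about -5.5 in these data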
Kir21 confirm: mouse Kir2.1 channel blockers, retest, confirmation, cell-based, FluxOR thallium flux, duplicate. 41% of 2,300 active. AID 2032, 2009. Kir2.1-expressing cells, FluxOR thallium flux fluorescence; stronger effect = lower value. Tl flux remaining, % of negative control (stronger effect = lower value), % at 10 µM. shares compounds with KCNQ2 enhance;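 active = Primary-screen hit whose thallium flux fell at least 3 control SD below untreated wells in both duplicates, with normal baseline fluorescence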;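 also: 0% = blank wells without stimulus and 100% = stimulated no-compound controls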
HEK293 Tl flux: parental HEK293 activity in Kir2.1 inhibitor counter-screen. shares compounds with KCNQ2 enhance. parental HEK293 cells, FluxOR thallium flux fluorescence; 0% = unstimulated blank wells. FluxOR signal as % of negative control (100 = no effect), % at 10 µM. 19% of 2,300 active. AID 2105;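 active = dye signal at least 3 control SD above or below untreated wells in both duplicates, raw fluorescence within 3, either direction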;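 also: percent is based on the flux ratio of peak minus minimum fluorescence over baseline F0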
CHO-K1 ctr: nonspecific thallium flux increase in parental CHO-K1, confirmation, counter-screen for KCNQ2 potentiator project, cell-based, FluxOR thallium flux, duplicate; shares compounds with KCNQ2 enhance; parental CHO-K1 cells, FluxOR thallium flux fluorescence; zero = vehicle mean+3SD, 100% = vehicle-minus-blank window; activity increase over 3SD of controls, % at 10 µM; 43% of 1,200 active; AID 2282, 2010;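 active = signal rise of at least 3 SD above the untreated control mean, in both duplicate wells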;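 also: counter screen of KCNQ2 potentiator hits so any rise reflects channel-independent effects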
KCNQ1 pot spec: human KCNQ1 channel potentiation off-target, confirmation, selectivity assay for KCNQ2 potentiator project, cell-based, CHO, FluxOR thallium flux; AID 2283, 2010; activation over 3SD threshold, % at 10 µM; shares compounds with KCNQ2 enhance; CHO KCNQ1 stable, FluxOR thallium flux fluorescence; beyond 3SD, as % of vehicle-control signal; 28% of 1,200 active;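 active = fluorescence ratio rise of at least 3 SD of vehicle wells above their mean, in both replicate wells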;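 also: 0% = vehicle mean plus 3 SD and 100% = vehicle minus unstimulated blank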
KCNQ2 pot conf: rat KCNQ2 channel potentiators, confirmation, cell-based, CHO, FluxOR thallium flux, duplicate. shares compounds with KCNQ2 enhance. CHO-KCNQ2 cells, FluxOR thallium flux fluorescence. potentiation, less the hit threshold, % at 10 µM. 68% of 1,200 active. AID 2287, 2010;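 active = fluorescence ratio rising 3 SD or more over the vehicle control mean in both replicates, plus primary screen hit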;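 also: peak minus minimum thallium fluorescence divided by baseline after K/Tl stimulus; 0% = vehicle mean plus 3 SD and 100% = vehicle minus unstimulated blank difference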
Kir21 spec: mouse Kir2.1 channel activation off-target, confirmation, selectivity assay for KCNQ2 potentiator project, cell-based, HEK293, FluxOR thallium flux. shares compounds with KCNQ2 enhance. HEK293 Kir2.1, FluxOR thallium flux fluorescence. activity over 3SD threshold, % at 10 µM. 2% of 1,200 active. AID 2345, 2010;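 active = fluorescence ratio rise of at least 3 SD above the vehicle-control mean, seen in both replicates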;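 also: 0% = vehicle mean plus 3 SD and 100% = vehicle minus no-stimulus blank window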
KCNQ2 W236L MoA: potentiators of retigabine-insensitive KCNQ2 W236L, mechanism study for KCNQ2 potentiator project, cell-based, rat KCNQ2 W236L, CHO, automated patch clamp; 10% of 940 active; current increase over 3SD of negative controls (%), stronger effect = higher value, % at 25 µM; AID 2558, 2010; shares compounds with KCNQ2 enhance; automated patch clamp current;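 active = current increase at least 3 SD of the untreated controls above them in both duplicate recordings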
Active calls of the source: *. An excerpt weighted towards active compounds, which were near 1.6% of everything screened.

Results for COC(=O)c1ccc(C23CC4(C2)[C@H](CN(CC2CCCCC2)[C@@H]4c2ccccc2)C3c2ccc(Cl)nc2)cc1 (some centres not stated) ?
KCNQ2 block: inactive

What do the screens show for `COc1ccc(S(=O)(=O)N2CCC(C(=O)Oc3cccc(C)c3)CC2)cc1OC`?
KCNQ2 enhance: 0.52; KCNQ2 block: inactive

Results for CN1CCC(=NNc2ccc(S(=O)(=O)N3CCOCC3)cc2[N+](=O)[O-])CC1 ?
KCNQ2 enhance: 1.3; KCNQ2 block: inactive

How did COc1ccc(N2CCc3c(C)nc4c(OC)cccc4c32)cc1 do in these assays?
KCNQ2 enhance: 1.1; KCNQ2 block: inactive

Results for Cc1ccc2nc(Cl)c(/C=N/Nc3nc(C)cc(C)n3)c(=O)n2c1 ?
KCNQ2 block: inactive

How did O=C(CC(C(=O)O)c1cccc(Br)c1)c1ccc(Cl)cc1 (configuration not stated) do in these assays?
KCNQ2 block: inactive

Results for Cc1cccc(N2C(=O)CC(c3ccc(F)cc3)C3=C2COC3=O)c1 (configuration not stated) ?
KCNQ2 enhance: 0.81; KCNQ2 block: inactive

How did CCOc1ccc(C(=O)NC(=S)N(Cc2ccccc2)Cc2ccccc2)cc1 do in these assays?
KCNQ2 enhance: 20*; KCNQ2 block: inactive; Kir21 confirm: inactive; HEK293 Tl flux: 176%*; CHO-K1 ctr: -13; KCNQ1 pot spec: -10; KCNQ2 pot conf: 0.5*; Kir21 spec: -35; KCNQ2 W236L MoA: inactive

What do the screens show for `O=C(COc1ccccc1F)NCc1nc2ccccc2[nH]1`?
KCNQ2 block: inactive

What do the screens show for `O=C(Cn1ncc2c(=O)oc3ccccc3c21)NCC1CCCO1` (configuration not stated)?
KCNQ2 enhance: 1.5; KCNQ2 block: inactive

What do the screens show for `CCN(CC)CCn1c(=N)n(CC(O)COc2cccc(C)c2)c2ccccc21` (configuration not stated)?
KCNQ2 block: inactive; Kir21 confirm: 56%*; HEK293 Tl flux: inactive

Results for CCCCCCCCCCCC1=C(O)C(=O)C=C(O)C1=O ?
KCNQ2 enhance: 0.01; KCNQ2 block: inactive

What do the screens show for `COc1ccc(F)c(CN(C)CC2CCCN(CCc3ccc(F)cc3)C2)c1` (configuration not stated)?
KCNQ2 block: inactive; Kir21 confirm: 31%*; HEK293 Tl flux: inactive

How did c1ccc(OCCCCN2CCCCC2)cc1 do in these assays?
KCNQ2 block: inactive

What do the screens show for `COc1ccc(CCN(C)C(=O)CN2C(=O)NC3(CCCc4ccccc43)C2=O)cc1OC` (configuration not stated)?
KCNQ2 block: inactive

Results for Cc1nc(N2CCN(c3ccccn3)CC2)c2c(C)c(C(=O)Nc3c(F)cc(F)cc3Br)sc2n1 ?
KCNQ2 block: inactive

Results for COC(=O)c1cccc(OCC(O)Cn2ccnc2)c1 (configuration not stated) ?
KCNQ2 block: inactive

Results for CN(Cc1ccccc1)C(=O)c1ccco1 ?
KCNQ2 enhance: 0.04; KCNQ2 block: inactive

Results for O=C(NNC(=O)c1ccc(Cl)c(Cl)c1)c1cccnc1 ?
KCNQ2 block: inactive

How did Cc1ccc(Nc2nc(CSc3nnnn3-c3ccccc3)cs2)cc1 do in these assays?
KCNQ2 block: inactive

How did COc1cc(C(=O)NC2=C(C#N)CCC2)cc(OC)c1OC do in these assays?
KCNQ2 enhance: 0.62; KCNQ2 block: inactive

How did c1ccc(-c2nc3c(ccc4ccccc43)[nH]2)nc1 do in these assays?
KCNQ2 enhance: 8.4*; KCNQ2 block: inactive; Kir21 confirm: inactive; HEK293 Tl flux: inactive; CHO-K1 ctr: 31*; KCNQ1 pot spec: 6.1*; KCNQ2 pot conf: 47*; Kir21 spec: -27; KCNQ2 W236L MoA: inactive

What do the screens show for `CC(=O)NC(Cc1c[nH]c2ccccc12)C(=O)OCC(=O)Nc1cc(C)on1` (configuration not stated)?
KCNQ2 enhance: 0.63; KCNQ2 block: inactive

Results for C=CCc1ccc(OCC(O)CN2CCc3ccccc3C2)c(OC)c1 (configuration not stated) ?
KCNQ2 block: inactive; Kir21 confirm: 30%*; HEK293 Tl flux: inactive

What do the screens show for `COc1ccc(OC)c(NC(=O)c2csc(Cl)c2OC)c1`?
KCNQ2 block: inactive

How did O=C(Nc1ccccc1)NC1CCCCCCC1 do in these assays?
KCNQ2 enhance: 0.03; KCNQ2 block: inactive

How did CCCCN(Cc1ccco1)S(=O)(=O)c1csc(C(N)=O)c1 do in these assays?
KCNQ2 block: inactive; Kir21 confirm: 48%*; HEK293 Tl flux: inactive

How did Cc1cc(C(=O)Nc2ncn(Cc3ccc(F)cc3)n2)ccc1[N+](=O)[O-] do in these assays?
KCNQ2 enhance: 1.4; KCNQ2 block: inactive

What do the screens show for `CCCN(CCC)C(=O)Cn1c(=O)c2sccc2n2c(=S)sc(-c3ccccc3)c12`?
KCNQ2 block: inactive
